{"source": "PubChem BioAssay AID651602", "about": "(The Scripps Research Institute Molecular Screening Center, 2012)", "note": "The whole screen tested about 360,000 compounds, of which about 950 (0.26%) were called active. This excerpt belongs to a sample that is enriched for actives. A number with no mark means an inactive call. No stated cut-off is given here; in the data, active means inhibition above about 11%; inactive means the rest.", "data": [{"assay": "reduced absorbance of E. coli cultures with phage – HTS, RecBCD inhibitor project, primary screen (AID 651602)", "conditions": "growth absorbance, at 11.9 µM, hits give high values", "values": [{"smiles": "CC(C)(C)OC(=O)N/N=C/c1ccc(C(=O)O)cc1", "inhibition": "1.87%"}, {"smiles": "C=CC1=C(C(=O)O)N2C(=O)[C@@H](NC(=O)/C(=N/OCC(=O)O)c3csc(N)n3)[C@H]2SC1", "inhibition": "102% (active)"}, {"smiles": "O=C(Nc1c(Cl)c(C2CC2)nn1-c1ccccc1)C(Cl)(Cl)Cl", "inhibition": "1.86%"}, {"smiles": "O=C(NCc1ccccc1)[C@H]1CCCN1C(=O)[C@H]1CCCN1C(=O)N1CCOCC1", "inhibition": "1.72%"}, {"smiles": "CC1(C(=O)NS(=O)(=O)c2ccccc2)CCN1C(=O)C/C=C/c1ccccc1", "note": "(stereo not given)", "inhibition": "13.4% (active)"}, {"smiles": "N#Cc1ccccc1NC(=O)COc1c(Br)cc(Br)c2cccnc12", "inhibition": "-0.78%"}, {"smiles": "CC1(C)OC(=O)C2=C(CC(CCc3ccccc3)OC2c2ccc(Cl)cc2)O1", "note": "(stereo not given)", "inhibition": "0.56%"}, {"smiles": "CCCCNc1cccc2c1S(=O)(=O)N[C@@H](C)CO2", "inhibition": "2%"}, {"smiles": "COc1ccc(CNS(=O)(=O)c2cc(Br)ccc2Br)cc1", "inhibition": "0.71%"}, {"smiles": "CC1(C(=O)NS(=O)(=O)c2ccccc2)CCN1C(=O)Cc1ccc(-c2ccccc2)cc1", "note": "(stereo not given)", "inhibition": "-0.69%"}, {"smiles": "CCOC(=O)Cn1c2c(n(-c3ccc(F)cc3)c1=O)C=C(c1ccccc1)[C@@H](C)C(C(=O)N(C)C1CCCCC1)=C2", "inhibition": "3.33%"}, {"smiles": "CC(C)=CC(=O)Nc1nnc(-c2ccc(F)cc2)s1", "inhibition": "1.99%"}, {"smiles": "O=C(NCc1ccccc1)[C@H]1CCCN1C(=O)[C@@H]1CCCN1C(=O)c1ccc(Cl)cc1Cl", "inhibition": "1.72%"}, {"smiles": "COc1cccc(CC(=O)N2CCN(C(=O)C(=O)c3cccc(C(F)(F)F)c3)CC2)c1", "inhibition": "0.39%"}, {"smiles": "Cc1cc(NCCc2c[nH]c3ccccc23)ccc1Oc1cccnc1", "inhibition": "1.27%"}, {"smiles": "O=C(NCc1ccccc1)[C@H]1CCCN1C(=O)[C@H]1CCCN1C(=O)c1cc(F)cc(F)c1", "inhibition": "2.09%"}, {"smiles": "O=S1(=O)c2c(cccc2N2CCCC2)O[C@H](COCc2ccccc2)CN1C1CC1", "inhibition": "2.78%"}, {"smiles": "Cc1cc(OC(=O)NCCc2ccc(F)cc2)ccc1F", "inhibition": "1.19%"}, {"smiles": "Oc1c(CN2CCN(c3ccc(F)cc3)CC2)cc(Cl)c2cccnc12", "inhibition": "13% (active)"}, {"smiles": "O/N=C1\\CC2(Cc3nonc31)OCCO2", "inhibition": "0.95%"}, {"smiles": "COC(=O)[C@]12C[C@H](CC(=O)NCCc3ccccc3OC)C(=O)N(Cc3ccccc3)C1=C[C@H](C(C)C)O[C@@H]2C1CC1", "inhibition": "1.94%"}, {"smiles": "CC(=O)NC(c1cccs1)c1cc(Br)c2cccnc2c1O", "note": "(stereo not given)", "inhibition": "18.8% (active)"}, {"smiles": "CCCCC(=O)NC(c1ccc(OC)c(OC)c1)c1ccc2cccnc2c1O", "note": "(stereo not given)", "inhibition": "21.1% (active)"}, {"smiles": "COC(=O)c1cc2c(c3c4cc(F)ccc4n(S(=O)(=O)c4ccccc4)c13)C(=O)N(Cc1ccccc1OC)C2", "inhibition": "0.23%"}, {"smiles": "COc1cccc(CNC(=O)[C@H]2CCCN2C(=O)[C@H]2CCCN2C(=O)c2ccc(F)cc2)c1", "inhibition": "1.78%"}, {"smiles": "COc1ccc2c(c1)c(=Cc1ccc(N(C)C)cc1)c1cc(-c3ccccc3)[n+](C)n12", "inhibition": "23.7% (active)"}, {"smiles": "CC(=O)c1c(C)n([O-])c2ccccc2[n+]1=O", "inhibition": "25.5% (active)"}, {"smiles": "Cc1cccc(-c2cnc(C(O)c3ccc4ccccc4c3)[nH]2)c1", "note": "(stereo not given)", "inhibition": "2.34%"}, {"smiles": "CC1(C(=O)NS(=O)(=O)c2ccccc2)CCN1C(=O)c1ccccc1", "note": "(stereo not given)", "inhibition": "2.52%"}, {"smiles": "O=C(Nc1ccc(Br)cn1)c1ccc([N+](=O)[O-])cc1Cl", "inhibition": "1.57%"}, {"smiles": "O=C(CSc1ccc(-c2ccc(-n3cccn3)cc2)nn1)Nc1ccc([N+](=O)[O-])cc1", "inhibition": "-0.99%"}, {"smiles": "CC(C)(C)C(=O)Nc1c(Br)c(C2CC2)nn1-c1ccccc1", "inhibition": "97.8% (active)"}, {"smiles": "O=S(=O)(c1cccs1)N1CCCc2nc(-c3ccc(Br)cc3)ccc21", "inhibition": "3.49%"}, {"smiles": "CC(c1cccnc1)N(CCN(C)C)C(=O)Nc1ccc(Cl)c(Cl)c1", "note": "(stereo not given)", "inhibition": "1.6%"}, {"smiles": "Cc1ccc(NC(=O)Nc2nnc(-c3ccncc3)s2)cc1", "inhibition": "12.4% (active)"}, {"smiles": "O=C(NCc1ccccc1)[C@@H]1CCCN1C(=O)[C@@H](NS(=O)(=O)c1ccc(F)cc1F)C1CCCCC1", "inhibition": "3.12%"}, {"smiles": "CC(=O)N(O)CCCCCNC(=O)CCC(=O)N(O)CCCCCNC(=O)CCC(=O)N(O)CCCCCNC(=O)CCC(=O)O", "inhibition": "11.2% (active)"}, {"smiles": "COC(=O)[C@]1(Cc2ccccc2)NC=C(C(=O)c2ccccc2)[C@@H]1c1cccc(OC)c1", "inhibition": "0.08%"}, {"smiles": "CC(=O)C1=C(C)N(Cc2ccc(Cl)cc2)C(=S)NC1c1ccc(F)cc1", "note": "(stereo not given)", "inhibition": "2.81%"}, {"smiles": "COc1ccccc1Cc1c(-c2ccc(F)cc2)nc2ccc(C)cn12", "inhibition": "2.63%"}, {"smiles": "COC(=O)[C@]12C[C@H](CC(=O)NCc3cccc(C(F)(F)F)c3)C(=O)N(Cc3ccc4c(c3)OCO4)C1=C[C@H](COCc1ccccc1)O[C@@H]2C", "inhibition": "2.25%"}, {"smiles": "COC(=O)c1c(-c2ccc(OC)cc2)c2c(c3c4cc(OC)ccc4n(S(=O)(=O)c4ccc(F)cc4)c13)C(=O)N(C)C2", "inhibition": "2.25%"}, {"smiles": "CCN1C(=O)N[C@@H]2C[C@H](C(=O)N3CCCC3)[C@H](C)[C@H](c3ccccc3)C[C@@H]21", "inhibition": "4.26%"}, {"smiles": "COc1cccc(NC(=O)N(C)C[C@@H]2OCc3cn(nn3)CCCC(=O)N([C@@H](C)CO)C[C@H]2C)c1", "inhibition": "1.68%"}, {"smiles": "COCc1cc(N2CCN(C(=O)OC(C)(C)C)C[C@@H]2C)ccc1N1CCN(Cc2ccccc2)[C@H](C)C1", "inhibition": "-2.53%"}, {"smiles": "C=CCN1C(=O)N(Cc2ccccc2)c2ccccc2S1(=O)=O", "inhibition": "1.27%"}, {"smiles": "COc1ccc(C2=CN(Cc3ccccc3)C(c3ccc(OC)cc3)CC2=O)cc1", "note": "(stereo not given)", "inhibition": "3.64%"}, {"smiles": "CN1CCN(c2cc3c(cc2F)c(=O)c(C(=O)O)cn3CCF)CC1", "inhibition": "99.2% (active)"}, {"smiles": "COC(=O)[C@]12C[C@H](CC(=O)N3CCN(C(=O)C4CC4)CC3)C(=O)N(Cc3ccc4c(c3)OCO4)C1=C[C@H](C(C)(C)C)O[C@@H]2C", "inhibition": "2.87%"}, {"smiles": "COc1ccc(OC)c(Cc2cnc3nc(N)nc(N)c3c2C)c1", "inhibition": "82.4% (active)"}, {"smiles": "OC(c1ccccc1)(c1ccccc1)C1CCN(CCCOc2ccc(-c3ccsc3)cc2)CC1", "inhibition": "-2.69%"}, {"smiles": "Cn1ccc(=Nc2ccc(NC(=O)c3ccc(N=c4ccn(C)c5ccc([N+](=O)[O-])cc45)cc3)cc2)cc1", "inhibition": "70.7% (active)"}, {"smiles": "COc1cc(NC(=O)CSc2ccc(-c3cccnc3)nn2)cc(OC)c1", "inhibition": "0.39%"}, {"smiles": "Cc1sc2nc(CSCC(=O)Nc3c(Cl)cccc3Cl)[nH]c(=O)c2c1C", "inhibition": "-1.33%"}, {"smiles": "CCOC(=O)c1ccc(NC(=O)CS(=O)(=O)c2cn(CC)c3ccccc23)cc1", "inhibition": "0.46%"}, {"smiles": "COc1ccc(-c2ccc3c(n2)CCCN3S(=O)(=O)c2ccc(C)cc2)cc1", "inhibition": "4.42%"}, {"smiles": "O=S1(=O)c2ccc(Br)cc2-n2nncc2CN1Cc1cccc(Cl)c1", "inhibition": "-0.4%"}, {"smiles": "CCOC(=O)NN1C(=O)c2ccccc2NC1c1cccc(O)c1", "note": "(stereo not given)", "inhibition": "2.82%"}, {"smiles": "CN(C)Cc1c(C(=O)N/N=C/c2ccccc2OCc2ccc(F)cc2)nnn1-c1nonc1N", "inhibition": "-5.79%"}, {"smiles": "O=C(COc1ccc(F)cc1Br)NCC1COc2ccccc2O1", "note": "(stereo not given)", "inhibition": "1.96%"}, {"smiles": "COC(=O)[C@]12C[C@H](CC(=O)NCc3ccc(OC)c(OC)c3)C(=O)N(Cc3ccccc3)C1=C[C@H](C(C)C)O[C@@H]2C1CC1", "inhibition": "0.85%"}, {"smiles": "O=C(CSc1ccc(-c2ccccn2)nn1)Nc1ccccc1", "inhibition": "12.9% (active)"}, {"smiles": "Cc1[nH]nc2c1C(c1ccc(Br)cc1)NC2=O", "note": "(stereo not given)", "inhibition": "2.87%"}, {"smiles": "C[C@H](O)[C@@H]1CN2CCc3ccc(-c4ccc5c(c4)OCO5)cc3[C@@H]2C[C@@H]1N(C)C(=O)C1CCCCC1", "inhibition": "4.59%"}, {"smiles": "O=C(Nc1ccccc1)Nc1nnc(COc2ccccc2F)s1", "inhibition": "0.84%"}, {"smiles": "CCOc1ccc(N(CC(=O)Nc2ccccc2F)S(=O)(=O)c2c(C)[nH]c(=O)[nH]c2=O)cc1", "inhibition": "3.53%"}, {"smiles": "CC(C)(C)C(c1nc2ccccc2[nH]1)n1c(Cc2csc3ccccc23)nc2ccccc21", "note": "(stereo not given)", "inhibition": "-0.16%"}, {"smiles": "COc1c(N2CCN(C(=S)Nc3ccccc3F)C(C)C2)c(F)cc2c(=O)c(C(=O)O)cn(C3CC3)c12", "note": "(stereo not given)", "inhibition": "99.2% (active)"}, {"smiles": "CC(C)C[C@H](NC(=O)CC1CCCC1)C(=O)N1CCC[C@H]1C(=O)NCc1ccccc1", "inhibition": "-1.58%"}, {"smiles": "COC(=O)c1c(-c2ccc(OC)cc2)c2c(c3c4ccccc4n(S(=O)(=O)c4ccc(C)cc4)c13)C(=O)N(C)C2", "inhibition": "1.94%"}, {"smiles": "Cc1ccc2nc(CN(C)C(=O)[C@@H](Cc3ccccc3)NC(=O)[C@H]3O[C@@H](n4ccc(=O)[nH]c4=O)[C@H](O)[C@@H]3O)[nH]c2c1", "inhibition": "2.03%"}, {"smiles": "CC(=NNC(N)=O)c1ccc(Cl)c(-n2cccc2)c1", "inhibition": "5.68%"}, {"smiles": "COC(=O)N1Cc2ccnnc2CC1c1ccccc1Br", "note": "(stereo not given)", "inhibition": "3.01%"}, {"smiles": "COC(=O)c1cc2c(c3c4ccccc4n(S(=O)(=O)c4cccc(C)c4)c13)C(=O)N(Cc1ccccc1)C2", "inhibition": "5.66%"}, {"smiles": "CCOc1ccccc1C(=O)N1CCC[C@@H]1C(=O)N1CCC[C@H]1C(=O)NCc1ccccc1", "inhibition": "2.4%"}, {"smiles": "O=C1NC(=Nc2ccc(Cl)cc2)SC1Cc1cccc(Cl)c1Cl", "note": "(stereo not given)", "inhibition": "3.76%"}, {"smiles": "Nc1ncnc2c1ncn2[C@@H]1O[C@H](C(=O)N[C@@H](CCc2ccccc2)C(=O)NCC(=O)N2CCOCC2)[C@@H](O)[C@H]1O", "inhibition": "2.03%"}, {"smiles": "Cc1cn(C2C=CC(CO)O2)c(=O)[nH]c1=O", "note": "(stereo not given)", "inhibition": "19.9% (active)"}, {"smiles": "Cc1cccc(-c2cnc(C(O)c3cc(C)cc(C)c3)[nH]2)c1", "note": "(stereo not given)", "inhibition": "9.2%"}, {"smiles": "C[C@@H]1CN([C@H](C)CO)C(=O)CCCn2cc(nn2)CO[C@H]1CN(C)C(=O)Nc1ccc(N2CCCCC2)cc1", "inhibition": "1.36%"}]}]}
